We go through 13 compounds from PubChem BioAssay.

Molecules are shown by their SMILES. “And” between values parts separate entries of the source, which are not always exact repeats. Identical values can stand only once. The source made the active and inactive calls. Unless noted, how the calls were made is not given here.

Assay [1] is described as follows: glutamate transport activators, MN-1 cells, MN-1 cell line (AID 1612).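 Further: tested at 1 µM final; 0% = mean of DMSO vehicle wells on each plate; positive means more glutamate uptake than control and negative means less.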 The note with it: MN-1 motor neuron cells, stronger effect = higher value.
The nature of assay [2]: GFP-Q80 aggregate reduction, neuronal-like cells, cell-based, NGF-treated PC12, GFPQ80 (AID 1614).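 Further: lower means fewer inclusions and 0 means no inclusions at all.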 The note with it: PC12 NGF-treated GFP-polyQ80 inclusion reduction.
Assay [3] is described as follows: 75Q-TubH aggregate inhibition, S. cerevisiae, yeast (AID 1616). The settings on record: S. cerevisiae 75Q-TubH polyglutamine aggregation suppression; stronger effect = higher value.
Assay [4] is described as follows: compounds altering circadian rhythm period length – cell-based, LOPAC library, luminescence reporter (AID 2774).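 Further: values are relative to mean of DMSO wells on each plate.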 The note with it: circadian reporter cells, at 7 µM, actives lie on both sides.
Assay [5] can be described thus: compounds altering viability of human ES cells (AID 493140).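 Further: cells exposed to compounds for four days before counting.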 The note with it: human embryonic stem cell survival screen; stronger effect = higher value.
Assay [6] has as its system Hepatitis C virus NS3 helicase. As to the kind of experiment: blockers of NS3h binding to ssDNA – biochemical, fluorescence polarization, LOPAC1280 library, primary screen (AID 687035; in the data active means inhibition above about 37%). The note with it: Purified HCV NS3 helicase, Cy5-dT15 ssDNA binding fluorescence polarization; stronger effect = higher value; concentration not given here. In general terms: Fluorescence polarisation rises when a labelled molecule tumbles more slowly, as on binding a larger partner.

Assay [7] is described as follows: compounds altering Cy5-DNA-NS3h complex signal – biochemical, LOPAC1280, artefact control for HCV NS3 helicase inhibitor project (AID 687037). The note with it: Cy5-DNA-NS3h complex fluorescence interference counterscreen.
The nature of assay [8]: Wnt pathway potentiators raising nuclear beta-catenin – imaging, WNT3A-conditioned medium, mouse C2C12, NPC library, primary screen (AID 1117326; in the data active means nuclear beta-catenin stimulation mostly above about 4.2%, no sharp cut-off; inactive means mostly below about 10%). The note with it: stronger effect = higher value.
A short description of assay [9]: P. berghei load reduction in hepatocytes – cell-based, HepG2, luciferase luminescence, HepG2 viability, primary screen (AID 624349; in the data active means parasite load remaining mostly below about 12%, no sharp cut-off; inactive means mostly above about 10%;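 further: 100% = mean of DMSO negative control wells on the same plate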). The note with it: P. berghei liver stage in HepG2, luciferase luminescence, concentration not given here; parasite load remaining: stronger effect = lower value; viability: measured here: HepG2 viability without parasites.
Assay [10] is described as follows: signal quenchers or enhancers, Cy5 substrate/SSB – biochemical, NIH Clinical Collection, E. coli SSB, artefact control for HCV NS3 helicase inhibitor project (AID 743268). The settings on record: Cy5-oligo bound E. coli SSB, fluorescence interference.
Assay [11] deals with Hepatitis C virus NS3 helicase. As to the kind of experiment: blockers of NS3h binding to DNA – biochemical, fluorescence polarization, NIH Clinical Collection, primary screen (AID 743270). The settings on record: NS3 helicase binding to Cy5-dT15 DNA, stronger effect = higher value, concentration not given here.
The target in assay [12] is Single-stranded DNA-binding protein (Escherichia coli (strain K12)) (UniProt P0AGE0). The experiment in a line: SSB-ssDNA binding inhibitors – biochemical, fluorescence polarization, NIH Clinical Collection, counter-screen for HCV NS3 helicase inhibitor project (AID 743271; in the data active means inhibition above about 28%). The note with it: E. coli SSB-DNA binding, stronger effect = higher value, concentration not given here.
Assay [13] can be described thus: compounds distorting NS3 helicase fluorescence signal – biochemical, NIH Clinical Collection, artefact control for HCV NS3 helicase inhibitor project (AID 743272).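 Further: HCV NS3 helicase with a Cy5 labelled single stranded DNA probe.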 The note with it: fluorescence interference counterscreen, HCV NS3 helicase assay; stronger effect = lower value.
Assay [14] concerns Neuropilin-2 / VEGF-C interaction (human). The experiment in a line: small molecules blocking Neuropilin-2/VEGF-C interaction – biochemical, microplate binding format, z-score (AID 743281). The settings on record: microplate NRP2/VEGF-C binding assay; stronger effect = lower value.

As to `CN1CCN(CC(=O)N2c3ccccc3C(=O)Nc3cccnc32)CC1`, the glutamate uptake change in assay [1] was -10.6%. In addition, the inclusion score in assay [2] came to 2.5. For the same compound, in [3], the aggregation suppression score amounted to 1.19. The period change in assay [4] was 0.09 h (inactive). The survival in assay [5] was 8.33 (inactive). Besides, the inhibition (in general, the change of the read-out against control, counted positive when it falls) in assay [6] is -1% (inactive). Also, in [7], the fluorescence ratio (interference) is 1 (inactive). Besides, the nuclear beta-catenin stimulation in assay [8] (at 10 µM) was 1.7% (inactive); in assay [8] (stimulation, at 2 µM), -0.5%.

As to `CN(C)C(=O)Oc1cccc([N+](C)(C)C)c1`, the glutamate uptake change in [1] is -18.8% and 13.6%. In [2], this compound had an inclusion score of 2. For the same compound, the aggregation suppression score in [3] is 0.695 and 1.29. In addition, in [4], the period change was 0.06 h (inactive). In addition, in [5], the survival was 12.1 (inactive). For the same compound, the inhibition in assay [6] was -5% (inactive). In addition, the fluorescence ratio (interference) in assay [7] was 1 (inactive). The nuclear beta-catenin stimulation in assay [8] (at 10 µM) was 1% (inactive); in assay [8] (stimulation, at 2 µM), 5.2%.

Consider `Cc1nnc(SCC2=C(C(=O)O)N3C(=O)[C@@H](NC(=O)Cn4cnnn4)[C@H]3SC2)s1`, for which the glutamate uptake change in assay [1] was found to be 0.76%. The same compound showed an inclusion score in [2] of 2. The same compound showed an aggregation suppression score in assay [3] of 1.05. For the same compound, the period change in assay [4] was -0.065 h (inactive). For the same compound, in [5], the survival was 2.58 (inactive). In assay [9], the parasite load remaining was 82.1% (inactive) and 85.3% (inactive) and 68.8% (inactive); the viability (usually a read-out of living cells in per cent, often relative to untreated cells) was 98.8% and 78.7% and 99.1%. The inhibition in assay [6] is -3% (inactive). The fluorescence ratio (interference) in [7] is 0.9 (inactive). In [8] (at 10 µM), the nuclear beta-catenin stimulation was 0.1% (inactive). Also, the nuclear beta-catenin stimulation in assay [8] (stimulation, at 2 µM) is 0.2%.

`CCN(CC)CCNC(=O)c1cc(Cl)c(N)cc1OC`: in assay [1], the glutamate uptake change is -0.01%. In [2], this compound gave an inclusion score of 2. Further, the aggregation suppression score in assay [3] turned out to be 1.2. Also, in assay [4], the period change was -0.015 h (inactive). In addition, the survival in [5] is 14.7 (inactive). Moreover, the values for the inhibition in [6], in [11] and in [12] were -4% (inactive), -3.18% (inactive) and -0.48% (inactive), respectively. Moreover, the fluorescence ratio (interference) in [7] was 1 (inactive). Besides, the fluorescence ratio in [10] was 1.01 (inactive); in assay [13] it was 0.98 (inactive). Further, the nuclear beta-catenin stimulation in [8] (at 10 µM) is 0.2% (inactive); in assay [8] (stimulation, at 2 µM) it was -1.4%.

As to `CN(C)CCOC(=O)COc1ccc(Cl)cc1`, the glutamate uptake change in [1] is -7.05%. The same compound had an inclusion score in assay [2] of 2. In addition, the aggregation suppression score in assay [3] was 1.56. The period change in assay [4] is -0.09 h (inactive). In [5], the survival is 8.75 (inactive). Besides, in [9], the parasite load remaining is 72.9% (inactive) and 143% (inactive); the viability was 96.7% and 93.9%. Moreover, the inhibition in assay [6] was 0% (inactive). In assay [7], the fluorescence ratio (interference) was 1 (inactive). The nuclear beta-catenin stimulation in [8] (at 10 µM) was -0.6% (inactive). Further, in assay [8] (stimulation, at 2 µM), the nuclear beta-catenin stimulation was determined as 1%.

As for `CN1Cc2c(N)cccc2C(c2ccccc2)C1` (configuration not stated), in assay [1], the glutamate uptake change is -14.3%. In [2], this compound came in with an inclusion score of 2. Moreover, in [3], the aggregation suppression score was found to be 1.65. The period change in assay [4] was -0.06 h (inactive). The survival in assay [5] was 19.8 (inactive). The fluorescence ratio (interference) in [7] was 1 (inactive). Moreover, the nuclear beta-catenin stimulation in assay [8] (at 10 µM) was 3.1% (inactive); in assay [8] (stimulation, at 2 µM) it was 1.5%.

`CN1CCC(=C2c3ccccc3CC(=O)c3sccc32)CC1`: the glutamate uptake change in [1] came out at 0.39%. In [2], the inclusion score was found to be 2. For the same compound, in assay [3], the aggregation suppression score was 1.2. The period change in assay [4] is -0.04 h (inactive). Moreover, the survival in assay [5] is 5.83 (inactive). In addition, the inhibition in [6] is -3% (inactive); in assay [11], -6.33% (inactive); in assay [12], -0.39% (inactive). Also, the fluorescence ratio (interference) in assay [7] was 1 (inactive). In addition, the fluorescence ratio is 0.97 (inactive) in assay [10] and 0.93 (inactive) in [13]. The z-score in assay [14] was -0.206 (inactive). Moreover, the nuclear beta-catenin stimulation in assay [8] (at 10 µM) is 1.3% (inactive); in assay [8] (stimulation, at 2 µM) it was -1.2%.

For the compound `C[N+]1(CCCCC[N+]2(C)CCCC2)CCCC1`, the glutamate uptake change in assay [1] is 1.85%. In assay [2], the inclusion score amounted to 2. This compound had an aggregation suppression score in assay [3] of 1.31. For the same compound, in assay [4], the period change was 0.04 h (inactive). Besides, in assay [5], the survival is 22.2 (inactive). In [9], the parasite load remaining was 24.8% (inactive) and 111% (inactive) and 94.9% (inactive); the viability was 48.6% and 96% and 89.3%. The inhibition in [6] is 4% (inactive). In addition, the fluorescence ratio (interference) in assay [7] is 1 (inactive). Moreover, the nuclear beta-catenin stimulation in assay [8] (at 10 µM) was -1.8% (inactive). Besides, the nuclear beta-catenin stimulation in assay [8] (stimulation, at 2 µM) is 0.5%.

As for `COc1ccc(CN(CCN(C)C)c2ccccn2)cc1`, in assay [1], the glutamate uptake change stood at 0.17%. Moreover, the inclusion score in assay [2] was 2. The compound further registered an aggregation suppression score in assay [3] of 1.48. Further, in assay [4], the period change was 0.06 h (inactive). In addition, in assay [5], the survival was 21.9 (inactive). Also, the inhibition in assay [6] was 3% (inactive). Moreover, the fluorescence ratio (interference) in assay [7] is 1 (inactive). Also, the nuclear beta-catenin stimulation was 0.1% (inactive) in assay [8] (at 10 µM) and 7.7% in assay [8] (stimulation, at 2 µM).

With `Cc1cccc(C)c1OCC(C)N` (configuration not stated), the glutamate uptake change in [1] turned out to be 6.77%. Moreover, the inclusion score in assay [2] came to 2. This compound yielded an aggregation suppression score in [3] of 1.44. Moreover, the period change in [4] is 0.025 h (inactive). Besides, the survival in assay [5] was 21.7 (inactive). Also, the inhibition in assay [6] was -2% (inactive); in assay [11] it was -4.09% (inactive); in assay [12], -4.29% (inactive). Moreover, in assay [7], the fluorescence ratio (interference) is 1 (inactive). The fluorescence ratio in [10] is 1.06 (inactive); in assay [13], 1.04 (inactive). Besides, the nuclear beta-catenin stimulation in [8] (at 10 µM) is 1.9% (inactive); in assay [8] (stimulation, at 2 µM) it was 2.4%.

For the compound `COc1ccc(CCN(C)CCCC(C#N)(c2ccc(OC)c(OC)c2)C(C)C)cc1OC` (configuration not stated), in assay [1], the glutamate uptake change came to 24.7%. The inclusion score in [2] came out at 2. In addition, the aggregation suppression score in [3] came out at 1.45. The period change in assay [4] was 0.12 h (inactive). For the same compound, the survival in assay [5] is 22.4 (inactive). In addition, in [6], the inhibition was -3% (inactive). In addition, the fluorescence ratio (interference) in [7] is 1 (inactive). Also, the nuclear beta-catenin stimulation in assay [8] (at 10 µM) was 0.2% (inactive); in assay [8] (stimulation, at 2 µM) it was 0.5%.

As to `NCCCCCC(=O)O`, in [1], the glutamate uptake change is -5.97%. Moreover, the inclusion score in assay [2] was found to be 2. This compound also yielded an aggregation suppression score in [3] of 1.27. Moreover, the period change in assay [4] was 0.065 h (inactive). The survival in [5] is 2 (inactive). Also, in [9], the parasite load remaining was 112% (inactive) and 74.1% (inactive) and 56.9% (inactive). For the same compound, the viability in assay [9] is 104% and 74.3% and 90.5%. Besides, the inhibition in assay [6] is 1% (inactive). Also, the fluorescence ratio (interference) in assay [7] is 0.9 (inactive). Also, the nuclear beta-catenin stimulation in assay [8] (at 10 µM) is 2.8% (inactive); in assay [8] (stimulation, at 2 µM), -1%.

Turning to `CC[N+](CC)(CC)CCOc1cccc(OCC[N+](CC)(CC)CC)c1OCC[N+](CC)(CC)CC`, in [1], the glutamate uptake change was found to be 40.5%. In assay [2], the inclusion score amounted to 2. For the same compound, in assay [3], the aggregation suppression score was 1.15. Also, the period change in assay [4] was 0 h (inactive). Further, the survival in assay [5] is 28.5 (inactive). Moreover, the inhibition in assay [6] is -2% (inactive). For the same compound, the fluorescence ratio (interference) in assay [7] was 1 (inactive). For the same compound, the nuclear beta-catenin stimulation in assay [8] (at 10 µM) is -0.5% (inactive); in assay [8] (stimulation, at 2 µM), -1.4%.
